Experimental data reported in article PMC5515408, “Sequence-specific DNA binding by MYC/MAX to low-affinity non-E-box motifs”.
The full ranking holds about 5,000 sequences; the median of “log2 normalized fluorescence” is about 0.089, and the highest 2% start at about 0.81. The sample as a whole holds a higher share of the highest values than the screen did.

target: MYC (p64);MAX (p21), in MYC:MAX (human;human, UniProt P01106-1;P61244-2 1-439;1-151, |); assay: protein-binding microarray (anti-MAX antibody); PBM: 15 mM Tris-HCl pH 7.5, 100 mM KCl, 0.075% NP40, 7.5 mM beta-mercaptoethanol, 375 ng/ul BSA, 8 ng/ul poly(dA-dT):(dA-dT), 550 ng complex, 60 min, room tempe; high values mean tight binding; details: protein: recombinant;recombinant; tags: 6xHis;6xHis; copies: 1;1; label: 3' end of printed strand (linker) attached to glass slide; dsDNA, one strand shown
Sequence (P01106 16-454, chain 1 of 2): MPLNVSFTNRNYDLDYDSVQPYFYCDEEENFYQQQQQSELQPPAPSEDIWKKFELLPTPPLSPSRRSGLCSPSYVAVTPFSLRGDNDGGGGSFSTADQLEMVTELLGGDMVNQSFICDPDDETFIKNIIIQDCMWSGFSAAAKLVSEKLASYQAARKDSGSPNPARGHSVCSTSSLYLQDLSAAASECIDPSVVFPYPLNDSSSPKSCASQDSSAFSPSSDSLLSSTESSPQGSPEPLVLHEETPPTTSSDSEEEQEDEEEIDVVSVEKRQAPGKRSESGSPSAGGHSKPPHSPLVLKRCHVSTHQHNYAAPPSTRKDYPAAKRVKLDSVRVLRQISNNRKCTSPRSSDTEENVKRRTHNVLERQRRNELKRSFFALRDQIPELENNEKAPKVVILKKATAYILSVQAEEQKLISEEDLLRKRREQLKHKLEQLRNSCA
Sequence (P61244 other isoform, or with tags, fused parts or gaps |, chain 2 of 2): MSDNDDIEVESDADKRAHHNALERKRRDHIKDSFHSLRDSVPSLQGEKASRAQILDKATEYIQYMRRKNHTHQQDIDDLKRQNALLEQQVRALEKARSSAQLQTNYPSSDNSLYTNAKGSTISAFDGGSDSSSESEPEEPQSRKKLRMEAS
Summary of the method: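 Binding is reported as log2 normalized fluorescence. Recombinant His-tagged human MYC:MAX or MAX:MAX dimers expressed in E. coli (550 ng) were incubated with a custom Agilent glass array for 60 min at room temperature in Tris-KCl buffer, pH 7.5, containing NP40, BSA and poly(dA-dT) competitor. The array carried ~5000 unique 12-nt sequences, each spotted in triplicate and made double-stranded by primer extension, and bound protein was detected with anti-MAX and secondary antibodies and scanned at 543 nm.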

| Sequence | binding signal |
| --- | --- |
| CCGGCTGAGACGTGGTCTTAATAGCTAAGATTACTATATCGACG | 0.229 log2 normalized fluorescence |
| CCGGCTGACACGCGGTCTTAATAGCTAAGATTACTATATCGACG | 1.03 log2 normalized fluorescence |
| CCGGCTGACACGTGGTTTTAATAGCTAAGATTACTATATCGACG | 0.795 log2 normalized fluorescence |
| CCGGCTGAAAGCATGTATTAATAGCTAAGATTACTATATCGACG | 0.491 log2 normalized fluorescence |
| CCGGCAACCACGTGGTATTAATAGCTAAGATTACTATATCGACG | 0.742 log2 normalized fluorescence |
| CCGGCCCTCACGTGGTATTAATAGCTAAGATTACTATATCGACG | 0.828 log2 normalized fluorescence |
| CCGGCAAGCACGTGGTATTAATAGCTAAGATTACTATATCGACG | 0.835 log2 normalized fluorescence |
| CCGGCTGACGCGGAGTATTAATAGCTAAGATTACTATATCGACG | 0.127 log2 normalized fluorescence |
| CCGGCTGACGTTGTGTATTAATAGCTAAGATTACTATATCGACG | 0.16 log2 normalized fluorescence |
| CCGGCTGACACGTGTAATTAATAGCTAAGATTACTATATCGACG | 0.708 log2 normalized fluorescence |
| CCGGCTGAACTCGAGTATTAATAGCTAAGATTACTATATCGACG | 0.253 log2 normalized fluorescence |
| CCGGCTGACACGTGCTCTTAATAGCTAAGATTACTATATCGACG | 0.813 log2 normalized fluorescence |
| CCGGCTGACACGACATATTAATAGCTAAGATTACTATATCGACG | 0.459 log2 normalized fluorescence |
| CCGGCTGAGTGTGAGTATTAATAGCTAAGATTACTATATCGACG | 0.101 log2 normalized fluorescence |
| CCGGCCAGCACGTGGTATTAATAGCTAAGATTACTATATCGACG | 0.793 log2 normalized fluorescence |
| CCGGCTAACACAAGGTATTAATAGCTAAGATTACTATATCGACG | 0.534 log2 normalized fluorescence |
| CCGGCTGAGAGGCCGTATTAATAGCTAAGATTACTATATCGACG | 0.0066 log2 normalized fluorescence |
| CCGGCTGACACGTGTGGTTAATAGCTAAGATTACTATATCGACG | 0.792 log2 normalized fluorescence |
| CCGGCAGCTACGTGGTATTAATAGCTAAGATTACTATATCGACG | 0.389 log2 normalized fluorescence |
| CCGGCTAACACGTGGAATTAATAGCTAAGATTACTATATCGACG | 0.812 log2 normalized fluorescence |
| CCGGCTGACCTCCCGTATTAATAGCTAAGATTACTATATCGACG | 0.167 log2 normalized fluorescence |
| CCGGCTGACACGTGATATTAATAGCTAAGATTACTATATCGACG | 0.522 log2 normalized fluorescence |
| CCGGCTGAGTGACAGTATTAATAGCTAAGATTACTATATCGACG | 0.00932 log2 normalized fluorescence |
| CCGGCAGTCACATGGTATTAATAGCTAAGATTACTATATCGACG | 0.995 log2 normalized fluorescence |
| CCGGCCGACGCGTGGTATTAATAGCTAAGATTACTATATCGACG | 0.626 log2 normalized fluorescence |
| CCGGCTGACACGTGTTCTTAATAGCTAAGATTACTATATCGACG | 0.738 log2 normalized fluorescence |
| CCGGCTGAAAAAGGGTATTAATAGCTAAGATTACTATATCGACG | -0.0246 log2 normalized fluorescence |

| Sequence | binding signal |
| --- | --- |
| CCGGCTGACACGTGCCTTTAATAGCTAAGATTACTATATCGACG | 0.722 log2 normalized fluorescence |
| CCGGCTGAGGGTAGGTATTAATAGCTAAGATTACTATATCGACG | 0.0237 log2 normalized fluorescence |
| CCGGCTGAAAGAGTGTATTAATAGCTAAGATTACTATATCGACG | 0.0309 log2 normalized fluorescence |
| CCGGCTGAAAAGCGGTATTAATAGCTAAGATTACTATATCGACG | 0.0993 log2 normalized fluorescence |
| CCGGCTGAGAGACGGTATTAATAGCTAAGATTACTATATCGACG | -0.00994 log2 normalized fluorescence |
| CCGGCTGACGTACGGTATTAATAGCTAAGATTACTATATCGACG | 0.112 log2 normalized fluorescence |
| CCGGCTAACACGTGGTATTAATAGCTAAGATTACTATATCGACG | 0.946 log2 normalized fluorescence |
| CCGGCTCACACGTGGTATTAATAGCTAAGATTACTATATCGACG | 0.998 log2 normalized fluorescence |
| CCGGCTGAGCGATAGTATTAATAGCTAAGATTACTATATCGACG | -0.0333 log2 normalized fluorescence |
| CCGGCTCACACGGGTTATTAATAGCTAAGATTACTATATCGACG | 0.461 log2 normalized fluorescence |
| CCGGCTGCCATGTGGGATTAATAGCTAAGATTACTATATCGACG | 0.899 log2 normalized fluorescence |
| CCGGCTGAGGTAATGTATTAATAGCTAAGATTACTATATCGACG | 0.138 log2 normalized fluorescence |
| CCGGCTTGCACGTGGTTTTAATAGCTAAGATTACTATATCGACG | 0.716 log2 normalized fluorescence |
| CCGGCTGACACGTGAAGTTAATAGCTAAGATTACTATATCGACG | 0.527 log2 normalized fluorescence |
| CCGGCTTAAACGTGTTATTAATAGCTAAGATTACTATATCGACG | 0.426 log2 normalized fluorescence |
| CCGGCTCATACGTGGTATTAATAGCTAAGATTACTATATCGACG | 0.558 log2 normalized fluorescence |
| CCGGCCGACACGTGCTTTTAATAGCTAAGATTACTATATCGACG | 0.852 log2 normalized fluorescence |
| CCGGCATGCACGTGGTATTAATAGCTAAGATTACTATATCGACG | 0.877 log2 normalized fluorescence |
| CCGGCTGACTCTTGGTATTAATAGCTAAGATTACTATATCGACG | 0.16 log2 normalized fluorescence |
| CCGGCTGAGGTTTGGTATTAATAGCTAAGATTACTATATCGACG | -0.0536 log2 normalized fluorescence |
| CCGGCACCCACGTGGTATTAATAGCTAAGATTACTATATCGACG | 0.845 log2 normalized fluorescence |
| CCGGCATACACTTGGTATTAATAGCTAAGATTACTATATCGACG | 0.425 log2 normalized fluorescence |
| CCGGCTAACACGTGGTTTTAATAGCTAAGATTACTATATCGACG | 1.01 log2 normalized fluorescence |
| CCGGCTGACACGTGTACTTAATAGCTAAGATTACTATATCGACG | 0.823 log2 normalized fluorescence |
| CCGGCTGAAGACCAGTATTAATAGCTAAGATTACTATATCGACG | 0.106 log2 normalized fluorescence |
| CCGGCTGACACGTGCACTTAATAGCTAAGATTACTATATCGACG | 0.88 log2 normalized fluorescence |
